# Data reported in ChEMBL document CHEMBL4513216, “Probing the Open Global Health Chemical Diversity Library for Multistage-Active Starting Points for Next-Generation Antimalarials” (ACS Infect Dis, 2020).
# Hit rate of the full screen: of about 68,000 compounds, about 2,700 (4%) showed an effect of 50% or more. The sample as a whole holds a higher share of strong results than the screen did.
# Test system: Plasmodium berghei
# Test: Screen against P. berghei liver stage (PbLuc), transformed with Luciferase, at 2uM
# Format: functional, HepG2
# Details: tested at 2 uM
row,Compound,INHIBITION
1,CCNC(=O)C(C)NC(=O)Nc1ccccc1SCC (stereo unspecified),60.13%
2,Cc1cnc2c(c1NCc1ccncc1)c(=O)n(C)c(=O)n2C,29.42%
3,CCn1cc(S(=O)(=O)Nc2nc3c(s2)CCCC3)cn1,23.02%
4,FC(F)(F)c1ccnc(N2CCCN(C3CCOCC3)CC2)c1,-26.2%
5,CN(CCc1cccs1)C(=O)Nc1ccc2c(c1)C(=O)N(C)CC2,5.28%
6,O=C(CCNC(=O)C1CCCC1)NCc1cccnc1-n1cncn1,-18.67%
7,COCCN(CCN(C)C)C(=O)NC1CCc2ccccc2C1 (stereo unspecified),62.39%
8,CCN1CCOC(CNCc2ccc(C)s2)C1 (stereo unspecified),-19.02%
9,CCN1CCn2c(-c3cccc(F)c3)cnc2C12CCN(C(C)=O)CC2,-13.68%
10,Cn1c(C2CC2)nc2c1CCN(CCOc1ccc(C#N)cc1)C2,55.52%
11,CC(C)c1nc2c(n1C)CCN(CC(=O)Nc1nncs1)C2,60.09%
12,COc1cc(CN(C(=O)Nc2cccnc2OC)C2CC2)ccc1O,-34.31%
13,CCNC(=O)NC(C)(C)C(=O)NCCc1csc2ccccc12,32.03%
14,N[C@H]1CN(C(=O)c2ccc(Cl)cc2F)C[C@@H]1C1CC1,19.54%
15,CC(=O)N1CCC2(CC1)CN(C(=O)c1ccc3c(c1)OCCO3)C2,41.38%
16,CS(=O)(=O)N1CCCC1c1ccnc2nccn12 (stereo unspecified),12.35%
17,Cc1nc(C)n(CC2CCCCN2CC(=O)Nc2ccncc2)n1 (stereo unspecified),51.21%
18,COc1cc2c(nn1)CCN(Cc1nc(Cc3ccccc3)no1)C2,48.93%
19,CNC(=O)NC(=O)CN1CCc2c(Br)ccc(F)c2C1,-20.8%
20,c1ccc(-c2noc(CN3CCOC(Cn4cccn4)C3)n2)nc1 (stereo unspecified),23.71%
21,COC(=O)c1ccc(N2CCN(C(=O)c3cnn(C)c3)C(C)C2)cc1 (stereo unspecified),47.57%
22,COc1cccc([C@@H]2CN(C(=O)c3ccc(C)cc3O)C[C@H]2C(=O)O)c1,10.1%

row,Compound,INHIBITION
1,CCN1CCN(S(=O)(=O)c2cc(C)c(Cl)cc2Cl)CC1,26.09%
2,OCCN(Cc1nc(-c2ccc3c(c2)OCO3)no1)CC1CC1,83.98%
3,O=C(Nc1ccccc1)c1nn(C2CCS(=O)(=O)C2)c2c1CCCC2 (stereo unspecified),73.37%
4,CC(C)(NCCOc1ccc(CC#N)cc1)c1nccs1,56.89%
5,COc1cc(C(C)NCc2c[nH]nc2C)ccc1OCCO (stereo unspecified),32.26%
6,Cc1cccc(-c2ccc(C(=O)NCC3CCOC3)c(=O)[nH]2)c1 (stereo unspecified),17.39%
7,CC(C)c1nc(C2CCCN(C(=O)Cn3ccccc3=O)C2)no1 (stereo unspecified),40.88%
8,CC(C)N1CCOC(CC(=O)N2CCCN(Cc3ccncc3)CC2)C1 (stereo unspecified),18.22%
9,CCc1nnc(CN2CCC(C3CCCCCN3C(C)=O)CC2)o1 (stereo unspecified),-5.58%
10,CNc1nc(CNC(=O)Nc2cccc(C)c2Cl)cs1,15.4%
11,CC(O)CNC(=O)c1nc(Cc2c(Cl)cccc2Cl)no1 (stereo unspecified),20.71%
12,Cc1ccc(-c2nc(CN3CCn4c(C)nnc4C3)cs2)o1,42.58%
13,Fc1ccc(CN2CCC(c3nccnc3-n3ccnc3)CC2)cc1,16.87%
14,Cn1cc(N2CC3(COCCN(Cc4ccsc4)C3)OCC2=O)cn1 (stereo unspecified),-17.88%
15,COc1cccc(S(=O)(=O)N2CCCCC2CCN2CCCC2=O)c1 (stereo unspecified),25.51%
16,CCCNC(=O)[C@@H]1CCCN1[C@@H](C(=O)NC)C1CC1,40.28%
17,CC(C)=CCC/C(C)=C/CN1CCN(C)C2(CCNC(=O)CC2)C1 (stereo unspecified),43.94%
18,Fc1cccc(F)c1Cn1c(C2CCNCC2)cc2cccnc21,13.17%
19,CCC(CC)CNCC1(S(C)(=O)=O)CCOCC1,59.99%
20,Cn1cc(C(=O)N2CC[C@@H]3[C@@H]2CCN3Cc2cccnc2)cn1,-31.39%
21,CCC(CC)c1cc(CNC(=O)N2CCOCC2CC)on1 (stereo unspecified),-8.83%
22,CC(=O)N1CCc2[nH]cnc2C12CCN(C(=O)Cc1ccccn1)CC2,39.58%

row,Compound,INHIBITION
1,O=C(NCc1ccco1)[C@H]1C[C@@H]2CCN(c3cccc(F)c3)C[C@H]2O1,45.28%
2,Cc1nc2c(c(Nc3ccccn3)n1)CN(S(C)(=O)=O)CC2,-48.89%
3,CCCN1CCN(Cc2cccc(OC)c2)[C@H]2CS(=O)(=O)C[C@H]21,37.76%
4,CC(C)c1ccc(CN2CCN(C(=O)c3cc(C4CC4)[nH]n3)CC2)cc1,38.87%
5,CC(C)c1ocnc1C(=O)N1CCCC(c2ccn[nH]2)C1 (stereo unspecified),70.81%
6,CCc1cccc(N2CCC(NC(=O)C3CCCO3)CC2)c1 (stereo unspecified),22.53%
7,CC(C)NC(=O)N1CCC2(CC1)C(=O)NCCN2Cc1ccccc1,5.69%
8,CCC(=O)N1C[C@@H]2CCN(c3cnccn3)C[C@@H]2C1,40.28%
9,COCC(=O)N1CCCC(C(=O)N(C)CCn2ccnc2C)C1 (stereo unspecified),46.04%
10,CN(C)C1(CNc2nccc(C3CCCC3)n2)CCOCC1,1.1%
11,COc1coc(C(=O)Nc2nc(C)cs2)cc1=O,-1.29%
12,CC(Cn1cc(Br)cn1)C(=O)Nc1ccc(C(N)=O)cc1 (stereo unspecified),-34.79%
13,CCOCC(=O)N1C[C@H]2CCC[C@@]2(COC)C1,42.4%
14,c1ncn(Cc2nnc(C3CCN(C4CCOCC4)CC3)n2C2CC2)n1,-33.43%
15,NC(=O)CN1CCC(C(=O)NCCc2nc(-c3ccccc3)cs2)CC1,-13.72%
16,CS(=O)(=O)N1C[C@@H]2C[C@H](C(=O)N3CCOCC3)[C@H](C1)O2,54.01%
17,O=C(NCc1cccnc1)[C@H]1C[C@@H]2CCN(c3ccncn3)C[C@H]2O1,23.53%
18,Cc1ccc(CNC2(Cc3cc(-c4ccc(F)cc4)on3)COC2)o1,44.15%
19,CC(C)(C)c1n[nH]cc1CNC1CCC(C(F)(F)F)CC1 (stereo unspecified),64.92%
20,Cn1nc(Br)c2c(NCCN)ncnc21,60%
21,CC(C)NC(=O)c1ccc2c(c1)C(c1nc[nH]n1)CN2S(C)(=O)=O (stereo unspecified),-18.52%
22,Cc1ncc(CN2CCC(O)(c3ccccc3F)CC2)cn1,4.19%

row,Compound,INHIBITION
1,Cc1cccc(C)c1NC(=O)c1cccc(N(C)S(C)(=O)=O)c1C,-11.34%
2,Cc1n[nH]c(C)c1NC(=O)CN1CCc2c(nc(C3CC3)n2C)C1,47.57%
3,c1cncc(-c2nccc(CN3CCCC3)n2)c1,52.89%
4,Cc1cc(C(=O)N2CC[C@@]3(C[C@@H](NS(C)(=O)=O)CCO3)C2)no1,19.51%
5,Cc1ncsc1CN1CCn2c(COCC3CC3)cnc2C1C (stereo unspecified),-21.27%
6,O=C(c1ccc2c(c1)COC2)N1CCCC(n2cncn2)C1 (stereo unspecified),-45.72%
7,Cc1nnc(N2CCC(CS(N)(=O)=O)CC2)c(C#N)c1C,46.52%
8,CCN(CC)Cc1ccc(C(=O)N2CCN(CC(C)O)CC2)o1 (stereo unspecified),21.12%
9,COCCCNC(=O)c1cn(C(C)C)cc2c(=O)[nH]nc1-2,15.34%
10,Cc1ccc(OCC2CCCN(Cc3ccc(CO)o3)C2)cc1 (stereo unspecified),69.67%
11,O=C(COC[C@@]12CCC[C@@H]1CN(C1CCC1)C2)N1CCCC1,51.27%
12,O=C(CCNc1ncccn1)NCc1csc(Br)c1,33.47%
13,c1cc(OCc2ccc3c(c2)OCO3)ccc1CNC1CC1,1.13%
14,Cc1cc(CN2CCC(CNS(=O)(=O)c3ccc(Br)s3)CC2)c(C)o1,23.96%
15,CCc1nn(C)c(Cl)c1CN(CCOC)Cc1cnn(C)c1,-0.41%
16,CCc1cc(N2CCC(n3cc(C(=O)NCC(C)C)nn3)CC2)ncn1,-71.68%
17,O=S(=O)(NC1=NCN(CCc2cccs2)CN1)c1ccccc1,18.22%
18,O=C1COC2(CCN(S(=O)(=O)C3CC3)CC2)CN1c1cccnc1,10.37%
19,COc1ccccc1CC(C)(C)C(=O)NCC(=O)Nc1cccnc1,-16.15%
20,CC(C)NC(=O)CC(C)NCc1ccc(F)cc1Cl (stereo unspecified),40.64%
21,Cc1ccc(C(C)NC(=O)Cc2c(C)nc3c(c2C)c(=O)[nH]n3C)o1 (stereo unspecified),-30.5%
22,O=C1CC(c2ccc(Cl)c(Cl)c2)c2c(n3ccsc3nc2=O)N1 (stereo unspecified),24.44%

row,Compound,INHIBITION
1,Cc1ccc(S(=O)(=O)NC[C@H]2OC[C@@H](NCc3ccncc3)[C@@H]2O)cc1,16.47%
2,CNC(=O)c1ccc(N(C)C2CCC2)nn1,67.28%
3,CN(CC(=O)NC(Cc1ccsc1)c1cccnc1)Cc1cccnc1 (stereo unspecified),-37.25%
4,c1ccc(CN2CCc3ncnc(C4CCOC4)c3CC2)nc1 (stereo unspecified),-4.2%
5,Cc1ccc(C2COCCN2C(=O)c2ccc(C#N)cc2)o1 (stereo unspecified),54.44%
6,COC[C@]1(O)CCN(Cc2cnc(N(C)C)nc2)CC1(C)C,10.24%
7,Cc1cc(=O)n2ncnc2n1CC(O)COCc1ccccc1Cl (stereo unspecified),19.59%
8,CC(=O)Nc1ccc(C(=O)NCCCn2cccc2)cc1,30.58%
9,COCc1ccccc1C(=O)N1CCCC1Cn1nc(C)cc1C (stereo unspecified),-63.06%
10,CCn1nc(C)c2ncnc(N(C)C)c21,-47.86%
11,CCOCCN1CCO[C@H]2[C@H](OCc3ccccn3)CC[C@@H]21,55.07%
12,O=S(=O)(c1cccc(F)c1)N1C[C@H]2CC[C@@H](C1)N(Cc1ccccc1)C2,-13.58%
13,N#CC1(C(=O)N2CCN(Cc3cscn3)CC2)CCCCC1,52.17%
14,CN(C)CCOCC1CN(Cc2cccc(F)c2)Cc2nccn2C1 (stereo unspecified),-0.23%
15,O=S1(=O)COCCN1Cc1ccc(F)c(F)c1,22.52%
16,Cc1cccc(CN2CC[C@@H]3[C@@H]2CCN3C(=O)c2cc(C)on2)n1,26.01%
17,O=C(c1n[nH]c(=O)c2ccccc12)N1CCC(O)(CN2CCOCC2)C1 (stereo unspecified),-28.4%
18,Cc1cc(C(=O)NCC(O)c2ccc(Cl)s2)c(C)o1 (stereo unspecified),57.75%
